Measured potencies and affinities stand elsewhere.
What was measured:
[1] = tested on: Staphylococcus aureus; settings: Concentration 32 ug.mL-1;; ASSAY_TEST Inhibition of Bacterial Growth; detection method Absorption (OD600); MEDIA CAMHB; plate type 384well; NBS; CORNING #3640; time 18 hr
[2] = tested on: Escherichia coli; settings: Concentration 32 ug.mL-1;; ASSAY_TEST Inhibition of Bacterial Growth; detection method Absorption (OD600); MEDIA CAMHB; plate type 384well; NBS; CORNING #3640; time 18 hr

| Structure (SMILES) | Inhibition [1] | Inhibition [2] |
| --- | --- | --- |
| Cc1cc(C)c(C(=O)CSc2nnc3c(=O)n(-c4ccc(F)c(F)c4)ccn23)cc1C | 17% | -3.21% |
| O=C(CSc1nnc2c(=O)n(-c3ccc(F)c(F)c3)ccn12)c1ccccc1Cl | 3.6% | -5.26% |
| COc1cc(OC)c(NC(=O)Cn2nc3c(N4CCOCC4)nccn3c2=O)cc1Cl | 4.84% | -1.96% |
| COc1ccc(C)cc1NC(=O)Cn1nc2c3cc(-c4ccc(C)c(C)c4)nn3ccn2c1=O | 0.65% | -4.8% |
| CCOc1ccccc1NC(=O)Cn1nc2c(N3CCN(c4ccccc4C)CC3)nccn2c1=O | -2.13% | -13.69% |
| Cc1cccc(C)c1NC(=O)Cn1nc2c(N3CCSCC3)nc3ccccc3n2c1=O | -9.27% | -7.41% |
| COc1ccc(C(C)NC(=O)CCc2nnc3ccc(-c4ccc(C)c(C)c4)nn23)cc1OC (centres undefined) | 7.27% | -3.17% |
| Cc1cc2nn(CC(=O)Nc3cccc(F)c3)c(=O)n2c(Nc2ccc(F)c(C)c2)n1 | -1.56% | -7.72% |
| COc1ccc(N(Cc2ccc(C)cc2)S(=O)(=O)c2ccc3nnc(C)n3c2)cc1 | -1.53% | -8.35% |
| Cc1cc(C)c(NC(=O)Cn2nc3c(SCc4ccc(Cl)cc4)nccn3c2=O)c(C)c1 | 3.14% | 0.78% |
| Cc1ccc(NC(=O)Cn2nc3c(N4CCOCC4)nccn3c2=O)cc1Cl | 10.97% | 1.83% |
| NC(=O)CSc1nnc2c(=O)n(-c3ccc(F)cc3)ccn12 | 22.03% | 3.06% |
| COc1ccc(Cl)cc1NC(=O)Cn1nc2c3cc(-c4ccc(C)c(C)c4)nn3ccn2c1=O | -18.41% | -23.9% |
| Cc1nnc2ccc(S(=O)(=O)N(Cc3ccccc3F)c3ccc(Cl)cc3)cn12 | -12.68% | -19.04% |
| Cc1cccc(Sc2nccn3c(=O)n(CC(=O)N4CCN(c5ccc(F)cc5)CC4)nc23)c1 | -10.95% | -6.75% |
| COc1cc(OC)c(NC(=O)Cn2nc3ccc(-c4ccc(C)c(C)c4)nn3c2=O)cc1Cl | 2.47% | -7.33% |

| Structure (SMILES) | Inhibition [1] | Inhibition [2] |
| --- | --- | --- |
| COc1ccc(NC(=O)Cn2nc3ccc(-c4ccccc4)nn3c2=O)cc1 | 6.57% | -0.4% |
| CCCN(C)c1nccn2c(=O)n(CC(=O)Nc3ccc(C#N)cc3)nc12 | 14.04% | -2.47% |
| CCOc1ccc(-n2ccn3c(SC(CC)C(=O)Nc4ccc(C(C)C)cc4)nnc3c2=O)cc1 (centres undefined) | 5.33% | -6.24% |
| COc1ccccc1-n1ccn2c(SCC(=O)Nc3ccc4c(c3)OCO4)nnc2c1=O | 7.67% | -8.08% |
| CCc1ccccc1Sc1nccn2c(=O)n(CC(=O)N3CCN(c4ccccc4F)CC3)nc12 | -3.66% | -8.54% |
| Cc1ccc(Sc2nccn3c(=O)n(CC(=O)Nc4ccc(Br)cc4C)nc23)c(C)c1 | -15.15% | -16.85% |
| Cc1cc(C)c(NC(=O)Cn2nc3ccc(-c4ccc(C)c(C)c4)nn3c2=O)c(C)c1 | -8.09% | -15.6% |
| Cc1cccc(C)c1NC(=O)Cn1nc2c(SC3CCCCC3)nccn2c1=O | 9.56% | -6.16% |
| Cc1cc(C)cc(Nc2nc(C)cc3nn(CC(=O)Nc4cc(F)ccc4F)c(=O)n23)c1 | 10.55% | 0.49% |
| Cc1cccc(C)c1NC(=O)CSc1nc2ccccc2n2c(C)nnc12 | 11.69% | -4.17% |
| COc1cccc(Oc2nccn3c(=O)n(CC(=O)Nc4ccccc4C(F)(F)F)nc23)c1 | 13.2% | -0.25% |
| Cc1cccc(Sc2nccn3c(=O)n(CC(=O)N4CCN(c5ccccc5)CC4)nc23)c1 | 12.14% | -10.39% |
| COC(=O)c1sccc1NC(=O)Cn1nc2c(Oc3ccc(C)cc3)nc3ccccc3n2c1=O | 6.43% | 0.18% |
| COc1ccc(CN(c2ccc(OC)cc2)S(=O)(=O)c2ccc3nnc(C)n3c2)cc1 | 4.23% | -1.31% |
| Cc1cc(F)ccc1NC(=O)Cn1nc2c(SCc3ccc(Cl)cc3)nccn2c1=O | 7.28% | -4.86% |
| O=C(CSc1nnc2c(=O)n(-c3ccc(F)c(F)c3)ccn12)c1cccc(Cl)c1 | 13.4% | -3.45% |

From ChEMBL document CHEMBL4513146, “CO-ADD screening of Karazin Kharkiv National University (Ukraine) compounds”
